A549 viability: A549 cytotoxicity, counter-screen for Nrf2 inhibitors. AID 504648. Potency, µM (highest dose often 46 µM), actives largely listed as inhibitors. A549 ARE-Fluc cells, CellTiter-Fluor viability, 18-24 h. 0.16% of 390,000 active
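A549 ARE-Fluc cells in 5% FBS OPTI-MEM, 5000 cells/well, rested 2 h then exposed to compounds in concentration-response for 18-24 h at 37 °C. Viability by CellTiter-Fluor fluorescence (Ex 405/Em 525) after 30 min; luciferase luminescence (BugLite, 15 min, RT) read afterwards.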
Nrf2 activator: Nrf2 pathway activation. AREc32 ARE-luciferase reporter (MCF7-derived line), luminescence, 24 h. Potency, µM (series often up to 46.1 µM), actives largely listed as activators. 0.31% of 410,000 active. AID 624171; note: nearly all actives have a fitted effect of over 65% in size
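Steps: seed AREc32_Fluc cells (1000/well, 5% FBS OPTI-MEM); incubate overnight at 37 deg C; add 23 nL compound; incubate 24 hr; add Steady-Glo; hold 30 min RT; read luminescence.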
Nrf2 inh: Nrf2 pathway inhibition | Potency, µM (doses to about 46 µM), most hits filed as inhibitors | 2.1% of 360,000 active | A549 ARE-Fluc reporter, luciferase luminescence, 18-24 h | AID 504444; note: nearly all actives have a fitted effect of over 60% in size
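A549 ARE_Fluc cells, 5000/well, 5% FBS OPTI-MEM; compounds in dose-response, 18-24 h at 37 °C/5% CO2; CellTiter-Fluor viability read (Ex 405/Em 525), then BugLite luciferase luminescence = Nrf2 activity.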
HepG2 tox: counter-screen for TGF-b inhibitors: cytotoxicity in HepG2 cells | HepG2 CAGA-GFP viability, ATP luminescence, 18 h | Potency, µM (doses to about 46.1 µM), actives largely listed as cytotoxic | 0.76% of 410,000 active | AID 588856
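HepG2 CAGA-GFP cells (1000/well, DMEM with 1% FBS) received compound, then TGF-beta at 500 pg/mL final, and were incubated 18 hours at 37 degrees C. Viability was read by CellTiter-Glo luminescence. Media-only wells were set as complete cell-killing and DMSO as no toxicity.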
TGFb inhibitor: inhibitors of TGF-b signaling. Potency, µM (highest dose often 46.1 µM), most hits filed as inhibitors. 1.2% of 410,000 active. HepG2 CAGA-GFP TGF-b/SMAD3 reporter, GFP fluorescence, 18 h; TGF-beta stimulated, 500 pg/mL final; note: nearly all actives have a fitted effect of over 65% in size
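Cell-based qHTS in HEPG2 carrying a CAGA-GFP Smad reporter; compounds added before 500 pg/mL final TGF-beta, 18 h incubation at 37 degrees C, GFP fluorescence quantified per cell by imaging cytometry.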
Each line names hits and unclear results; the compound was inactive in the other large screens; ! = not confirmed by another sample. Hits are enriched below; roughly 3.6% of the tested compounds scored in any of these assays. Calls come from the whole dose curve; as a rule, active = well fitted curve in the direction sought with a large enough effect; inconclusive = small, poorly fitted or top-dose-only effect, or another doubt; inactive = no such curve, though single readings can be large; an effect the other way counts as inactive or inconclusive.

CN(C)CCCNC(=O)CCc1ncc(C(F)(F)F)cc1Cl	none
O=C(Nc1cccc(C(F)(F)F)c1)C(SCCO)c1ccccc1 (configuration not stated)	none
CN1CCc2cc(O)c(O)cc2C(c2ccccc2)C1 (configuration not stated)	none
CCN(CC)C(=O)C1CCCN(c2ncnc3c2cnn3-c2ccc(Cl)cc2)C1 (configuration not stated)	Nrf2 inh 20.6µM
COc1ccc(COn2nnc3ccc(S(=O)(=O)N4CCOCC4)cc32)cc1F	Nrf2 inh inconclusive
O=C(COC(=O)/C=C/c1ccco1)Nc1ccccc1	Nrf2 activator inconclusive
Fc1ccc(-c2noc3ncnc(NCCc4ccc(Cl)cc4)c23)cc1	Nrf2 inh inconclusive
O=C1OC(Nc2ccc3c(c2)OCO3)c2ccccc21 (configuration not stated)	Nrf2 activator 11µM, Nrf2 inh inconclusive, TGFb inhibitor inconclusive
COC1=CC(=O)c2nc(Cl)ccc2C1=O	HepG2 tox 1.26µM, TGFb inhibitor 0.891µM (no result: A549 viability, Nrf2 inh)
CCNC(=S)N(CCc1cccc(C)c1)Cc1cc2cc(OC)c(OC)cc2[nH]c1=O	Nrf2 inh 23µM
Cc1csc(SCCn2c(Br)nc3c2c(=O)[nH]c(=O)n3C)n1	none
CC(=O)c1cccc(S(=O)(=O)N2CCN(CCOc3ccccc3)CC2)c1	Nrf2 inh inconclusive
CN1C/C(=C\c2ccc(N3CCOCC3)cc2)C(=O)/C(=C/c2ccc(N3CCOCC3)cc2)C1	Nrf2 activator 11µM
CC1CCN(CC(=O)Nc2nc(-c3ccccc3)cs2)CC1	TGFb inhibitor inconclusive
Cc1ccccc1CN1C(=O)C(O)(CC(=O)c2cccc(Br)c2)c2ccccc21 (configuration not stated)	HepG2 tox 12.6µM, TGFb inhibitor 12.6µM
CCOc1ccccc1CNC(=O)c1nc(-c2ccc(Cl)cc2)n2c1CCCCC2	Nrf2 inh 23µM, TGFb inhibitor inconclusive
COc1cc(Nc2nc(SCC(=O)c3ccc(Br)cc3)nc3ccccc23)cc(OC)c1	A549 viability inconclusive, HepG2 tox 10µM, TGFb inhibitor inconclusive (no result: Nrf2 inh)
CCN(CC)c1ccc(N=Cc2c(C)[nH]c3ccccc23)cc1	HepG2 tox 2.8µM, TGFb inhibitor 11µM
Cc1ccc(NC(=O)COCc2cc(-c3cccs3)on2)cc1Cl	Nrf2 activator 7.08µM, Nrf2 inh inconclusive
N/C(=N\OC(=O)c1cccc(Cl)c1)c1ccncc1	Nrf2 activator 11µM
CSc1nc2c(c(=O)[nH]c(=O)n2C)n1C/C=C(\C)Cl	none
Cc1ccccc1-c1nc(CS(=O)(=O)CC(=O)NCc2ccccc2)c(C)o1	none
COc1ccc(-c2c[n+](CC(=O)OC3CC(C)CCC3C(C)C)c3n2CCC3)cc1 (configuration not stated)	Nrf2 inh inconclusive, TGFb inhibitor 20µM
O=C1c2[nH]nc(-c3ccc(F)cc3)c2C(c2ccccc2F)N1c1ccccc1 (configuration not stated)	Nrf2 inh inconclusive, TGFb inhibitor inconclusive
c1csc(-c2nc3ccccn3c2Nc2ccc3c(c2)OCCO3)c1	Nrf2 inh 23µM
O=C(c1cc(C2CC2)nc2ccc(Br)cc12)N1N=C(C(F)F)CC1(O)C(F)F (configuration not stated)	A549 viability inconclusive, Nrf2 inh 18µM, TGFb inhibitor 7.9µM
CCN1CCN(Cc2ccc(NC(=O)c3cc(NC(=O)c4cncc(-c5cccs5)c4)cc(OC)c3)cc2C(F)(F)F)CC1	HepG2 tox 14µM!, TGFb inhibitor 14µM
Cc1nc(NC(=O)COC(=O)CCS(=O)(=O)c2ccccc2Cl)c(Cl)cc1Cl	none (no result: Nrf2 inh)
CCOc1c(Br)cc(C2CC(=O)Nc3cc4c(cc32)OCO4)cc1OC (configuration not stated)	Nrf2 inh 20.6µM, TGFb inhibitor inconclusive
CC1(C)CC2(C)OC(=N)C1(C#N)C2(C#N)C#N (configuration not stated)	Nrf2 activator inconclusive, Nrf2 inh inconclusive, TGFb inhibitor 16µM
CN(C(=O)c1ccccc1C(=O)OCC(=O)c1ccc(F)cc1)c1ccccc1	none
COCc1[nH]nc2c1C(c1ccc(OC)c(OC)c1)C(C#N)=C(N)O2 (configuration not stated)	none
Cc1nc2c(-c3ccc(F)cc3)c(C)nn2c(C)c1CCC(=O)N1CCN(c2ccc(F)cc2)CC1	TGFb inhibitor inconclusive
Cc1c(C(=O)Nc2cccc(S(=O)(=O)N3CCOCC3)c2)oc2ccc(Br)cc12	Nrf2 inh inconclusive
NC(N)=N/N=C/c1ccc(OCc2ccccc2)c(OCc2ccccc2)c1	HepG2 tox 16µM, TGFb inhibitor 18µM
COc1ccc(S(=O)(=O)N2CCN(C(=O)c3cc(-c4ccc(Br)cc4)n[nH]3)CC2)cc1OC	Nrf2 inh 20.6µM, TGFb inhibitor inconclusive
CCOc1ccc(CCNC(=O)CN2C(=O)COc3ccc(S(=O)(=O)N4CCCCCC4)cc32)cc1	none
Cn1cnc([N+](=O)[O-])c1S(=O)(=O)Oc1ccc(Cl)cc1	HepG2 tox 22µM, TGFb inhibitor inconclusive
O=C(Nc1nc(-c2ccc(S(=O)(=O)N3CCCCCC3)cc2)cs1)c1cccs1	Nrf2 inh 6.51µM
CC(=O)Nc1cccc(C(=O)N(CCc2ccccc2)Cc2ccccc2)c1	none
Cc1ccc(-c2nnc(Nc3ccc(Cl)c(Cl)c3)c3ccccc23)cc1S(=O)(=O)NCCO	Nrf2 inh inconclusive, TGFb inhibitor 11µM
CCN(CC)CCNCc1cc(Br)ccc1OCC(=O)NCc1ccccc1	none
COc1cccc(C#CC2=CC(=O)C[C@H](c3ccc(F)cc3)C2)c1	Nrf2 activator 15.8µM, TGFb inhibitor inconclusive (no result: A549 viability, Nrf2 inh)
COc1ccc(CNCC(O)(c2ccccc2)c2ccc(Cl)cc2)cc1 (configuration not stated)	A549 viability inconclusive, Nrf2 inh inconclusive, HepG2 tox 16µM, TGFb inhibitor inconclusive
CC(C)CC1C(=O)N(Cc2cn(CC3CCCCC3)nn2)CCS(=O)(=O)N1Cc1ccc(-c2ccc(Cl)c(Cl)c2)cc1 (configuration not stated)	none (no result: A549 viability, Nrf2 inh)
O=C(COC(=O)/C(=C/c1cccs1)c1cccs1)NC(c1ccccc1)c1ccccc1	TGFb inhibitor 12.6µM
COc1ccc(CCNC(=O)Nc2ccc3c(c2)OCO3)cc1OC	none
CCOc1ccc(NC(=O)c2c(NC(=O)c3ccncc3)sc3c2CCC(C(C)(C)C)C3)cc1 (configuration not stated)	none
OCCCn1c(-c2ccc(F)cc2)csc1=Nc1ccc(F)cc1	TGFb inhibitor inconclusive
